In PubChem BioAssay (NCATS):
Records with an inconclusive call do not appear. Where a call stands in place of a potency, no number is given. The source made the active and inactive calls. The call rests on the fitted dose curve; in most records, active means well fitted inhibition curve with a large enough effect; inconclusive means small, poorly fitted or top-dose-only effect; inactive means flat fitted curve, though single readings scatter.

Tested on: TAB109
Assay: qHTS profiling for inhibitors of Plasmodium falciparum proliferation (AID 504749); further: nearly all actives have a fitted effect of over 60% in size
Details: P. falciparum in erythrocytes, SYBR Green DNA, 72 h; series mostly up to 28.7 µM
Method in brief: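 SYBR Green fluorescence (ex 485 nm, em 535 nm) reports parasite DNA after 72 h compound exposure of infected red cells at 0.3% parasitemia, 2.5% hematocrit; signal normalized to 0.29 uM artemisinin and vehicle wells.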
Potency means the concentration at half of the fitted maximal effect.

| SMILES | Potency |
| --- | --- |
| CC(C)(C)c1cc(O)ccc1O | 4.47 µM (active) |
| F/C(COc1ccc2c(c1)[nH]c1ccccc12)=C1/CN2CCC1CC2 | 7.94 µM (active) |
| CCOC(=O)c1ccccc1C(=O)OCC | inactive |
| c1ccc(C2(N3CCCC3)CCCCC2)cc1 | 7.94 µM (active) |
| CCN(CC)C(=O)/C(Cl)=C(\C)OP(=O)(OC)OC | inactive |
| CCCC(=O)OC(C(Cl)(Cl)Cl)P(=O)(OC)OC (stereo not given) | inactive |
| CCOP(=O)(OCC)O/C(=C/Cl)c1ccc(Cl)cc1Cl | inactive |
| C=CCN=C=S | inactive |
| CC(N)Cc1ccc(O)cc1 (stereo not given) | inactive |
| c1cc2c(c(NC3=NCCN3)c1)CCCC2 | inactive |
| O=C(NCNC(=O)NC1C(=O)NC(=O)N1CO)NC1C(=O)NC(=O)N1CO (stereo not given) | inactive |
| CCC1C(C)=NN=C(c2ccc(OC)c(OC)c2)c2cc(OC)c(OC)cc21 (stereo not given) | inactive |
| O=Cc1ccco1 | inactive |
| O=C(NC(=O)c1c(F)cccc1F)Nc1ccc(Cl)c(Oc2ncc(C(F)(F)F)cc2Cl)c1 | inactive |
| C/C(=C\c1csc(C)n1)[C@@H]1C[C@@H]2O[C@]2(C)CCC[C@H](C)[C@H](O)[C@@H](C)C(=O)C(C)(C)[C@@H](O)CC(=O)O1 | 0.0025 µM (active) |
| C[C@H]1CCC[C@H](O)CCCCCc2cc(O)cc(O)c2C(=O)O1 | inactive |
| CCCN1CCCC2Cc3[nH]ncc3CC21 (stereo not given) | inactive |
| CC12NC(Cc3ccccc31)c1ccccc12 (stereo not given) | 2.82 µM (active) |
| COc1ccc2c(c1OC)C(=O)OC2C1c2cc3c(cc2CCN1C)OCO3 (stereo not given) | inactive |
| C=CCC1(C(C)CCC)C(=O)N=C(S)NC1=O (stereo not given) | inactive |
